In the library only some 3.3% were active in any assay of this set; here they are far more common.
USP28 inh – blocks human USP28 ubiquitin-rhodamine cleavage; Q96RU2; purified USP28, Ub-rhodamine cleavage fluorescence, 30 min; inhibition, % at 25 µM; actives 3% (n = 47,000); AID 1645857
OTUD3 inh – inhibitors of human OTUD3 deubiquitinase; purified OTUD3, Ub-rhodamine fluorescence, 2 h; inhibition, % at 25 µM; actives 0.7% (n = 47,000)
* marks the source's active call; other numbers are inactive results. No stated cut-off is given here; in the data, active means inhibition above about 30%; inactive means the rest.

SMILES | USP28 inh | OTUD3 inh
CC1CCN(S(=O)(=O)c2cn(CC(=O)Nc3ccccc3)cn2)CC1 | 2 | 1
CC(c1cc2ccccc2o1)N(C)c1ncnc2sccc12 (configuration not stated) | 35* | 11
O=C(Nc1ccc(F)cc1)C1CN(C(=O)C2CCC2)CC12CCOCC2 (configuration not stated) | 6 | 10
O=C1C/C(=C\c2cccc(Br)c2)Cc2ccccc21 | 34* | 22
c1ccc(-c2nc(-c3cccnc3)cc(N3CCC4(CC3)OCCO4)n2)nc1 | -57 | -37
c1ccc(-c2noc(-c3cc(-c4ccncc4)nc4ccccc34)n2)nc1 | 22 | -1
CC1(C)CCCC2=C1CC(C)(C)C(N(C(=O)/C=C/C(=O)O)c1ccccc1)C2 (configuration not stated) | 49* | 41*
O=C(Cn1c(=O)n(CC(=O)NC2CCCC2)c(=O)c2ccccc21)Nc1cc(Cl)ccc1Cl | 34* | 28
O=C(NCc1ccco1)C1CCN(c2cncnc2N2CCCC2)CC1 | -6 | -15
O=C(Cn1c(=O)c2ccccc2n(CC(=O)Nc2ccc(F)c(Cl)c2)c1=O)NCc1ccco1 | 39* | 49*
O=C(Nc1ccc2c(c1)OCO2)c1[nH]nc2c1CCc1ccccc1-2 | 43* | 22
Cc1cc(Nc2ccc(C)c(Cl)c2)n2nc(-c3ccco3)nc2n1 | -34 | -34
O=c1cc(-c2cc3ccccc3oc2=O)c2ccc(O)cc2o1 | 13 | 15
COc1ccc(OC)c2c(C)cc(N3CC(C)CC(C)C3)nc12 (configuration not stated) | 54* | 30*
CCn1nnc2cc(C(=O)NCc3ccc4c(c3)OCO4)ccc21 | 5 | -9
Cc1oc(CNC(=O)c2cccc(F)c2)nc1C(=O)N1CCCC1 | -5 | -1
CN1CCOC2(COc3ccccc3N(C(=O)NC3CC3)C2)C1 (configuration not stated) | 2 | 6
COc1cccc(C(=O)NCC(c2ccco2)N2CCCC2)c1 (configuration not stated) | 4 | 9
O=C(Nc1ccccc1F)C1CN(C(=O)c2ccc3c(c2)OCO3)C1 | 0 | 1
CCC(=O)Nc1ccccc1-c1nc2ccccc2n(CC(=O)Nc2cc(OC)ccc2OC)c1=O | 40* | 19
O=C(c1cc(-c2ccc(F)cc2)n[nH]1)N1CCN(C(=O)c2ccco2)CC1 | 0 | -5
COc1ccccc1CC(=O)N1CCC(c2onc3c2CCCC3)CC1 | 0 | -5
COc1ccc(Cl)cc1NC(=O)Cn1c(=O)n(CCC(=O)NC2CCCC2)c(=O)c2ccccc21 | 0 | 6
CNC(=O)C1CN(C(=O)c2ccc(F)cc2F)CC12CCCC2 (configuration not stated) | -3 | 9
O=C(Cn1nnc2ccccc21)N1C[C@@H](O)[C@H](N2CCOCC2)C1 | -10 | -6
SMILES | USP28 inh | OTUD3 inh
Cc1cccc(C(=O)N2CCC(C(=O)c3ccc4c(c3)OCCO4)CC2)c1 | 30* | 12
CC(=O)Nc1ccc(Nc2nnc(-n3nc(C)cc3C)c3ccccc23)cc1 | -5 | 1
Cc1ccc(C)c(Cn2cnc3c(nnn3-c3cccc(F)c3)c2=O)c1 | -16 | -13
CCN(c1ccc(NC(=O)CSc2nnc(-c3ccccc3)n2-c2ccc(OC)c(OC)c2)cc1)C(C)C | 41* | 21
COc1ncc(C(=O)NC2CCN(C(=O)OC(C)(C)C)CC2)cn1 | 5 | 0
CC1NC(=O)C(CC(N)=O)NC(=O)C(C(C)O)NC(=O)C(Cc2ccc(O)cc2)NC(=O)C(C(C)C)NC(=O)C(NC(=O)CC(O)CCCCCCCCCCCCN=C(N)N)C(C)OC1=O (configuration not stated) | 87* | 73*
O=C(Cn1cnc2ccc(Cl)cc2c1=O)N(Cc1ccccc1F)C1CC1 | 0 | 8
Cc1ccc(C)c(OCCOCCN2CCNCC2)c1C | 2 | -2
Cc1cc(C)n(-c2ccc(C(=O)NCc3ccc(F)cc3)cn2)n1 | 34* | 9
CNC(=O)C1CN(C(=O)Nc2ccc3c(c2)CCC3)CC12CCCC2 (configuration not stated) | -5 | -7
CCn1c(SCCOc2ccccc2)nnc1-c1ccc2c(c1)OCCO2 | 31* | 4
Cc1[nH]nc(NC(=O)C2COc3ccccc3O2)c1-c1ccccc1 (configuration not stated) | 53* | 37*
N#Cc1cn2c(nc1-c1ccc(Cl)cc1)nc1ccccc12 | 71* | 61*
CCc1ccc(NC(=O)CCc2nc3cccnc3n2Cc2ccccc2)cc1 | 57* | 46*
COc1ccc2nc(SCC(=O)Nc3ccc(NC(C)=O)cc3)n(S(=O)(=O)c3ccc(Cl)cc3)c2c1 | -3 | -13
CCN1C(=O)COc2ccc(NC(=O)c3ccc(OCc4nonc4C)cc3)cc21 | 70* | 3
Cc1ccc(/C=C/S(=O)(=O)N2CCC(C(=O)Nc3nnc(C)o3)CC2)cc1 | 7 | 20
C\C=C(/C=C(C)/C=C/C=C/C=C(\C)C(=O)C1C(=O)N[C@@]2(O)CCO[C@@H]12)C(=O)OC (some centres not stated) | -54 | -51
Cc1ccc(S(=O)(=O)Nc2c(O)c3ccccc3oc2=O)c(C)c1 | 17 | -9
O=C(Cn1cnc2sc(-c3ccccc3)cc2c1=O)N(Cc1ccccc1F)C1CC1 | 31* | 8
COc1ccc(-c2ccc(CC3CN(Cc4ccncc4)CCN(C)C3=O)cc2)cc1 (configuration not stated) | -13 | -10
CCC(C)[C@H](NC(=O)[C@@H]1Cc2c([nH]c3ccccc23)C2c3ccccc3C(=O)N21)C(=O)NCCc1ccc(OC)cc1 (some centres not stated) | -29 | -24
Cc1ccccc1-n1c(=O)n(Cc2ccccc2N)c(=O)c2[nH]cnc21 | -74 | -62
Cc1cccc2c(=O)[nH]c(CN3CCN(C(c4ccccc4)c4ccccc4)CC3)nc12 | 0 | 0
COc1ccc(NC(=O)c2cccnc2Nc2ccc(Cl)cc2)cc1 | 2 | 22
SMILES | USP28 inh | OTUD3 inh
O=C(c1nnn(Cc2ccc(Cl)cc2)c1-n1cccc1)N1CCCC1 | 76* | 16
CN1C(=O)COc2cc(-c3noc(C(=O)NCc4ccc(F)cc4)n3)ccc21 | 11 | 29
O=C1c2c(O)cc(O)cc2OC(c2ccc(O)c(O)c2)C1O (configuration not stated) | 56* | 62*
COc1ccc(-c2c(NC(=O)C3COc4ccccc4O3)n[nH]c2C)cc1OC (configuration not stated) | 32* | 8
Cc1ccccc1NC(=O)CSc1nccn(-c2ccc(F)c(F)c2)c1=O | -7 | -3
COc1ccc(S(=O)(=O)N2CCC(C(=O)Nc3ccc4c(c3)OCO4)CC2)cc1 | 38* | 4
O=C(CCc1nnc2n(Cc3ccccc3Cl)c(=O)c3ccccc3n12)NCc1ccccc1 | 5 | 11
O=S(=O)(c1ccccc1)N1CCN(c2ncnc3c2nnn3Cc2ccccc2)CC1 | -2 | -4
COc1cccc(C(=O)Nc2cccn3nc(C)nc23)c1 | 3 | 6
Cc1cnc(C2CN(C(=O)c3ccc4ccccc4n3)CCO2)[nH]1 (configuration not stated) | 9 | 9
O=c1cc(Cc2ccccc2)nc2c(-c3ccccc3)c(COc3ccccc3)[nH]n12 | 41* | 23
COc1ccc(-n2nnc3c(SCC(=O)Nc4cc(C)on4)ncnc32)cc1 | 0 | -3
Brc1ccc(Nc2nc(-c3ccccn3)nc3ccccc23)cc1 | 93* | 51*

Bioassay records from PubChem.
